The list is not random: actives were taken first. Their share in the collection is about 2.8%.
POLH inh: blocks human DNA polymerase eta activity; Q9Y253; recombinant Pol eta, fluorescent DNA replication assay; Potency, µM (series often up to 114 µM), inactives show at the top dose activity change, negative = inhibition, actives largely listed as inhibitors; hit rate 1.2% among 390,000; AID 588591; note: potency is the fitted concentration of half-maximal effect; % is set by controls: 0 for no effect and ±100 for the full control effect
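Fluorescent replication assay: 50 nM final substrate added after a 15 min room-temperature compound preincubation with 10 nM enzyme. Signal taken at 0 min and again at 10 min.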
Pol kappa inh: blocks human DNA polymerase kappa activity; Q9UBT6; Potency, µM (series often up to 107 µM), for inactives: top-dose activity, negative = inhibition, most hits filed as inhibitors; AID 588579; hit rate 0.53% among 400,000; purified Pol kappa, fluorescent DNA synthesis assay, 10 min; note: potency is the fitted concentration of half-maximal effect; % is set by controls: 0 for no effect and ±100 for the full control effect
Target sequence (Q9UBT6 whole entry, looked up): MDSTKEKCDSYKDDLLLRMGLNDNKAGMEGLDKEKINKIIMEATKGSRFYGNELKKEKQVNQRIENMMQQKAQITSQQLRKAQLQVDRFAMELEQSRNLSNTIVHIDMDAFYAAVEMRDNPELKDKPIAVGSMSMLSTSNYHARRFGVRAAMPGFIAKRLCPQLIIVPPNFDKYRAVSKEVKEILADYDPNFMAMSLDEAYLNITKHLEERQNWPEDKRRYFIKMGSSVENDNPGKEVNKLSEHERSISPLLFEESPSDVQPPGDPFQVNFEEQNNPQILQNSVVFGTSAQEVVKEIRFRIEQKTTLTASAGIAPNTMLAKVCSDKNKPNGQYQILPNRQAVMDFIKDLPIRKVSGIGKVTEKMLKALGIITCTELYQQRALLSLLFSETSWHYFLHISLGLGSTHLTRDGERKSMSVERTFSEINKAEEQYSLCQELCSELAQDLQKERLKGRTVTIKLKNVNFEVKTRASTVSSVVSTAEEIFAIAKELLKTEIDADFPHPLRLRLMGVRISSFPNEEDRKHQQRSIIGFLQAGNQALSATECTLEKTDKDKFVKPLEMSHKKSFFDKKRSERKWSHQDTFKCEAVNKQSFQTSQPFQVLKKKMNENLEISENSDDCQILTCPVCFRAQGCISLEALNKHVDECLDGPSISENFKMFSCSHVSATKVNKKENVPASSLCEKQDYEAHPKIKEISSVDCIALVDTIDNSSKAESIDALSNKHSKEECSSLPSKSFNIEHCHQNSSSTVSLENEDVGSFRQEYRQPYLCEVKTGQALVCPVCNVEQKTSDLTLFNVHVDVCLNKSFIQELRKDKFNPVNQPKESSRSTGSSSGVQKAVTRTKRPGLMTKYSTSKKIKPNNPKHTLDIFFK
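Inhibition of 10 nM Pol kappa is measured by a fluorescent read-out at 0 and 10 min following addition of 50 nM substrate (final), with a 15-min room-temperature compound preincubation.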
PI5P4K alpha inh: PI5P4K alpha (human) kinase inhibition; P48426; PI5P4Kalpha enzyme, ADP-Glo luminescence, 60 min; stronger effect = lower value; max response, %; hit rate 1.2% among 330,000; AID 652105; active = max response of -50% or lower; inconclusive = between -30% and -50%; inactive = -30% or higher; note: value at the top dose of about 77 µM; % is set by controls: 0 for no effect and ±100 for the full control effect
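ADP-Glo luminescence end-point after a 60 min room-temperature kinase reaction. PI5P4Kalpha and substrate in HEPES pH 7.4 buffer with EGTA, 0.1% CHAPS and 5% DMSO; ATP at 5 microM final.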
POLB inh: DNA polymerase beta (human) inhibition. Pol beta primer extension/strand displacement, fluorescence kinetic. hit rate 1.3% among 340,000. P06746. Potency, µM (series often up to 114 µM), for inactives: at the top dose activity change, negative = inhibition, actives largely listed as inhibitors; note: potency is the fitted concentration of half-maximal effect; % is set by controls: 0 for no effect and ±100 for the full control effect
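Preincubation: enzyme (10 nM) with compound, 15 min, RT. Reaction: substrate added to 50 nM final. Reads: 0 and 10 min. Analysis: normalized, Hill fit.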
POLI inh: blocks human DNA polymerase iota activity; Q9UNA4; Pol iota fluorescent replication assay, 10 min; Potency, µM (titrated, usually from 115 µM), without a hit: at the highest dose activity, negative = inhibition, hits mostly inhibitors; hit rate 1% among 390,000; note: potency is the fitted concentration of half-maximal effect
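Pol iota at 10 nM preincubated 15 min with compounds at room temperature; reaction started with fluorescent substrate, 50 nM final. Fluorescence read kinetically at 0 and 10 min; buffer-only wells as negative control.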
WRN inhibitor: WRN helicase (human) inhibition. WRN helicase unwinding, fluorescent forked duplex, kinetic. Potency, µM (titrated, usually from 114 µM), for inactives: top-dose activity change, negative = inhibition, actives largely listed as inhibitors. hit rate 0.46% among 360,000. AID 651768; note: potency is the fitted concentration of half-maximal effect; % is set by controls: 0 for no effect and ±100 for the full control effect; nearly all actives have a fitted effect of over 55% in size
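WRN at 20 nM final was preincubated with compound for 15 min at room temperature; reaction started with 100 nM forked duplex oligonucleotide carrying fluorophore and quencher plus 2 mM ATP (final). Unwinding followed kinetically by red fluorescence (ex 525/em 598 nm).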
* hit, by the source's call; ? = inconclusive; nt = no result given; [ ] = remark or other dose. Unless noted, calls come from the whole dose curve; as a rule, active = well fitted curve in the direction sought with a large enough effect; inconclusive = small, poorly fitted or top-dose-only effect, or another doubt; inactive = no such curve, though single readings can be large; an effect the other way counts as inactive or inconclusive.

SMILES	POLH inh	Pol kappa inh	PI5P4K alpha inh	POLB inh	POLI inh	WRN inhibitor
Cc1[nH][nH]c(=O)c1C(c1cc([N+](=O)[O-])ccc1O)c1c(C)[nH][nH]c1=O	-3%	-2%	-8	5%	?	-19%
CS[C@@H]1SC[C@H]2C(=O)N(C)C(C(C)C)C(=O)OC[C@@H](NC(=O)c3cnc4ccccc4n3)C(=O)N[C@@H](C)C(=O)N(C)[C@H]1C(=O)N(C)C(C(C)C)C(=O)OC[C@@H](NC(=O)c1cnc3ccccc3n1)C(=O)N[C@@H](C)C(=O)N2C (stereo partly specified)	nt	21µM*	nt	nt	nt	nt
O=C(NNC(=O)C1CC(c2cccs2)=NO1)Nc1ccc(Cl)cc1 (stereo unspecified)	-23%	-37%	-7	45µM*	?	-15%
Cn1ccc(C(=O)Nc2sc3c(c2C#N)CCC3)n1	79µM*	-30%	-8	-26%	?	-8%[11.6 µM]
CCOC(=O)c1ccccc1NC(=O)NC(C)c1c(-n2cccc2)sc(C)c1C (stereo unspecified)	nt	-9%	nt	5%	10%	nt
Cc1ccsc1C(=O)OC(C)C(=O)Nc1ccc(Cl)cn1 (stereo unspecified)	-18%	-5%	6	nt	42%	-10%
Cc1cc(C(=O)Nc2ncn[nH]2)ccc1[N+](=O)[O-]	-24%	-1%	0	31%	-11%	4%
COc1ccc(OC)c(/C=C2\SC(=S)N(NS(=O)(=O)c3ccc(C)cc3)C2=O)c1	79µM*	-27%	-67*	?	37%	-6%[11.6 µM]
CC(C)NC(=O)N1CC2(CCN(C(=O)c3ccncc3)CC2)C1	nt	-1%[60.1 µM]	nt	nt	nt	nt
COc1ccc(NC(=O)C2CCN(S(=O)(=O)c3c(C)noc3/C=C/c3cccs3)CC2)cc1Cl	-2%	-19%	nt	0%	-21%	nt
O=C(Nc1cccnc1)c1cc2c(ccc3ccccc32)o1	?	?	-4	32µM*	50µM*	?
COc1cccc(/C=C2/NC(=O)N(CC(=O)Nc3ccc(C)cc3)C2=O)c1OCc1cccc(C(=O)O)c1	?	79µM*	-26	50µM*	?	?
COc1ccc(CN(C)CC(=O)Nc2c(C)cccc2C)c(OC)c1	1%	-9%	10	1%	118%	2%
O=C(Cc1ccccc1)Oc1coc(CSc2ncccn2)cc1=O	1%	0%	-6	27%	-1%	-6%
CSc1ccccc1NC(=O)Cn1c([N+](=O)[O-])cnc1C	-17%	14%	-1	23%	27%	0%
CN(CCO)c1cc(Sc2nc3ccccc3s2)c2nonc2c1[N+](=O)[O-]	-14%	-16%	nt	8%	22µM*	?
Cc1cc(N2CCC(C)CC2)nc2ccc(NC(=O)/C=C/c3cccc(Cl)c3)cc12	-1%	-3%	nt	-1%	-7%	nt
Cc1ccc(CNC(=O)c2c[nH]c3ccc(S(=O)(=O)Nc4ccc(C(C)C)cc4)cc3c2=O)cc1	79µM*	2%[60.1 µM]	nt	-30%	?	nt
CC(=O)Nc1ccc(S(=O)(=O)NCCC(=O)OCC(=O)N2CCN(C(=O)c3ccco3)CC2)cc1	?	-32%	-16	45µM*	45µM*	?
Cc1ccc(SCc2[nH]nc3c2C2(C(=O)Nc4ccc(F)cc42)C(C#N)=C(N)O3)cc1 (stereo unspecified)	-15%	-20%	-3	3%	18%	3%
Cc1ccc(/C=N/NC(=O)c2ccc(Cn3cc([N+](=O)[O-])cn3)o2)cc1	-2%	-11%	1	-23%	16%	3%
COC(=O)C1(NC(=O)CNC(=O)OCc2ccccc2)CCCC1	1%	-2%	0	nt	107%	-5%
O=C1c2c(O)cc(O)cc2OC(c2ccc(O)c(O)c2)C1O (stereo unspecified)	5.6µM*	6µM*	nt	1.9µM*	4µM*	nt
CC(C)c1ccc(/C=N/NC(=O)c2cc(-c3cccc([N+](=O)[O-])c3)n[nH]2)cc1	?	-18%	3	22µM*	?	-28%
CCN(CCO)c1ncnc2c1sc1nc(C(C)C)c3c(c12)CC(C)(C)OC3	-10%	-18%	4	18%	?	-8%
SMILES	POLH inh	Pol kappa inh	PI5P4K alpha inh	POLB inh	POLI inh	WRN inhibitor
Cc1cc(C)n(CCC(=O)Nc2ccc(Cl)cc2)n1	-21%	-13%	nt	?	-15%	nt
Cc1cc(-c2csc(NCc3ccccc3)n2)c(C)n1C	-16%	-11%	-55*	28%	48%	-8%
C1=Cc2ccccc2/C1=C\c1cc[cH-]c1.[Fe+2].c1cc[cH-]c1	nt	1.1µM*	nt	nt	1.8µM*	nt
CC(=O)Nc1ccc(/C(C)=N\NC(=O)c2ccc(-c3ccccc3)cc2)cc1	nt	nt	nt	40µM*	nt	nt
COc1ccc(CCN(C(=O)/C=C/C(=O)O)C2CC(=O)N(c3ccccc3)C2=O)cc1 (stereo unspecified)	6%	-7%	7	-16%	20%	-2%
Cc1ccc(S(=O)(=O)/C(C#N)=C/c2c(N3CC(C)OC(C)C3)nc3c(C)cccn3c2=O)cc1 (stereo unspecified)	1%	-8%	-4	-2%	16%	-4%
COc1cccc(OCC(=O)NNC(=O)c2ccc(-c3ccccc3)cc2)c1	-16%	-14%	-5	79µM*	?	-10%
O=C(N/N=C/c1ccccn1)c1sc2ccccc2c1Cl	?	-33%	-16	45µM*	-7%	?
COc1ccc(-c2coc3cc(O)ccc3c2=O)cc1O	-11%	?	-21	25µM*	?	2%
CC(=O)Nc1cccc(C(=O)/C=C/c2ccco2)c1	?	-32%	-13	8%	?	-15%
O=S(Cc1ccc(Cl)cc1)c1ccccc1 (stereo unspecified)	-7%	-2%	0	nt	13%	-3%
O=C(N/N=C/c1cc(Br)c(Br)o1)c1cccnc1	11µM*	?	?	32µM*	?	?
COC(=O)C[C@H]1C[C@H]2c3cc(NC(=O)Cc4ccncc4)ccc3O[C@H]2[C@@H](CO)O1	-15%	nt	-2	nt	nt	2%
COc1ccc(/C=N/NC(=O)c2ccc(=O)[nH]n2)cc1OC	?	?	-3	7.9µM*	100µM*	-3%[57.1 µM]
N#CCC(=O)c1sccc1-n1cccc1	1%	79µM*	-13	-17%	?	?
CCCCC[C@H](O)/C=C\[C@H]1[C@H](C/C=C\CCCC(=O)O)[C@@H](O)C[C@H]1O (tested in a mixture with another compound)	nt	-3%[12 µM]	nt	nt	nt	nt
Cc1cccc(C(=O)Nc2ccc(C(=O)OCc3cc(=O)n4c(C)csc4n3)cc2)c1	-21%	-5%[60.1 µM]	nt	13µM*	-28%	nt

Bioassay records deposited in PubChem BioAssay by National Center for Advancing Translational Sciences (NCATS).
